# Bioassay records from PubChem.
# IMPase Li cell – IMPase inhibition in cells with lithium potentiation; CHO-M1 cells, IP1 TR-FRET (IP-One), carbachol + lithium; 210,000 compounds, 0.35% hits; AID 1457; Potency, µM (doses to about 59.4 µM), for inactives: at the highest dose activity, negative = IMPase inhibition, most hits filed as inhibitors;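 also: IP1 builds up when IMPase is blocked and the TR-FRET signal falls; potency is read from the fitted curve at half-maximal effect; plate controls were basal vehicle for no effect and high inhibitor control for full effect; nearly all actives have a fitted effect of over 50% in size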
#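 Test compounds were applied to CHO-M1 cells previously cultured for 16–30 h at 2000 per well. A small lithium amount accompanied them; after 30 min at 37C, IP1 was quantified by TR-FRET.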
# HTT aggregate – reduces HttQ103-GFP aggregates in PC12 cells. 220,000 compounds, 1.1% hits. Potency, µM (titrated, usually from 46.1 µM), without a hit: at the highest dose activity change, negative = inhibition, hits mostly inhibitors. PC12 HttQ103-GFP aggregates, Acumen cytometry, 40 h. AID 1688; also: potency is read from the fitted curve at half-maximal effect; % is scaled to controls: 0 for no effect and ±100 for the full control effect; nearly all actives have a fitted effect of over 60% in size
#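 Compounds (qHTS titration) were added to PC12 cells expressing an ecdysone-driven HTT exon 1 Q103–GFP fusion after induction with 100 nM tebufenozide. Aggregate formation was measured as GFP objects in cell lysates.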
# IMPase cell inh – cell-permeable inhibitors of inositol monophosphatase (IMPase); P97697; CHO-M1 cells, IP1 accumulation, HTRF TR-FRET ratio; inhibition (IP1 accumulation), % at 46.1 µM; 120,000 tested, under 10 active; active = well fitted curve in the direction sought with a large enough effect in the signal ratio, not every such curve was filed as active; inconclusive = small, poorly fitted or top-dose-only effect, or a change in a side signal; inactive = no such curve, though single readings can be large or run the other way; the % refers to the signal ratio;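 also: cells stimulated with carbachol in lithium chloride buffer; plate controls were DMSO basal wells for no effect and reference inhibitor wells for full effect; higher means more IMPase inhibition seen as more IP1 and lower FRET ratio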
# Target sequence (P97697 whole entry, looked up): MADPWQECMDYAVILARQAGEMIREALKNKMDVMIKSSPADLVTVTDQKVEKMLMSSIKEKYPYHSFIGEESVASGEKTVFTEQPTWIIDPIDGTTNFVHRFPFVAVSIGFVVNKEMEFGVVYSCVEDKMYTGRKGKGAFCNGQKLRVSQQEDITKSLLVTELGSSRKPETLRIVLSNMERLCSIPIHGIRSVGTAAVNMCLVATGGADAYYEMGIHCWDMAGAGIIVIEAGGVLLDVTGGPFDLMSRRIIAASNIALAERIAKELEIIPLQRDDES
#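 The IP-One HTRF competitive assay in carbachol-stimulated CHO-M1 cells quantifies cellular IP1. Compounds spanned up to 46 uM final, and activity is expressed as AC50 from concentration-response fits of the ratio and donor data.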
# PNC assembly inh – perinucleolar compartment assembly inhibition; PC3M PTB-GFP, PNC prevalence imaging, 16 h; stronger effect = lower value; activity change (PNC), negative = inhibition, % at 10 µM; 140,000 compounds, 3.1% hits;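 active = readout at or below -70, meaning at least 70% loss of cells showing the perinucleolar compartment, a nuclear body marking cancer cells; inconclusive = readout between -30 and a set limit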;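 also: plate controls were DMSO wells for no effect and camptothecin positive control wells for full effect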
#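 Read-out is percentage of cells bearing a perinucleolar compartment, from automated 20x imaging of fixed, Hoechst-stained PC3M PTB-GFP cells. Cells were seeded 4 h, then exposed 16 h to compound (23 nl of library stock) in duplicate plates.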
# HTT ATP protect – protects HTT-Q103 PC12 cells, measured by ATP. PC12 HTT-Q103 induced, cytoprotection, ATP luminescence, 40 h. Potency, µM (series often up to 56.4 µM), for the others: cytoprotection (ATP increase), actives largely listed as activators. 230,000 compounds, 0.14% hits. AID 1471; also: potency is read from the fitted curve at half-maximal effect; % of control where 0% means no effect; nearly all actives have a fitted effect of over 45% in size
#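 Quantitative HTS on tebufenozide-induced (100 nM) PC12 cells expressing HTTQ103 exon 1–GFP; compounds tested as a concentration series; survival measured via cellular ATP.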
# NPSR antagonist – neuropeptide S receptor (human) antagonism, cAMP; AID 1461; Q6W5P4; 220,000 compounds, 1% hits; CHO-NPSR cells, cAMP TR-FRET, antagonist mode; Potency, µM (series often up to 38.3 µM), without a hit: top-dose activity change, negative = inhibition, most hits filed as inhibitors; also: potency is read from the fitted curve at half-maximal effect; % is scaled to controls: 0 for no effect and ±100 for the full control effect; nearly all actives have a fitted effect of over 50% in size
# Target sequence (Q6W5P4 whole entry, looked up): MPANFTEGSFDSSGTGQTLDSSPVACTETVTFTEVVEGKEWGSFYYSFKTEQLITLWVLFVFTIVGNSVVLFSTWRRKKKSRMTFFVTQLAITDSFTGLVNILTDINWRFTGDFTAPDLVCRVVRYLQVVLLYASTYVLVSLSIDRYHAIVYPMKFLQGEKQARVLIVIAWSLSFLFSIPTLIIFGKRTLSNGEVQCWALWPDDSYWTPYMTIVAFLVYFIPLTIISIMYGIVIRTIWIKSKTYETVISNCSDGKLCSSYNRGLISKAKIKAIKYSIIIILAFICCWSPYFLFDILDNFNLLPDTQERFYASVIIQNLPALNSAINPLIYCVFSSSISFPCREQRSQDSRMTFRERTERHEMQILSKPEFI
# Numbers without * were called inactive; ? = inconclusive; / = not tested or not shown; [ ] = dose if it differs, or a comment. An excerpt weighted towards active compounds, which were near 3.4% of everything screened. Unless noted, calls follow the shape of the dose curve; as a rule, active = well fitted curve in the direction sought with a large enough effect; inconclusive = small, poorly fitted or top-dose-only effect, or another doubt; inactive = no such curve, though single readings can be large; an effect the other way counts as inactive or inconclusive.
SMILES,IMPase Li cell,HTT aggregate,IMPase cell inh,PNC assembly inh,HTT ATP protect,NPSR antagonist
Cc1ccc(S(=O)(=O)n2nc(-c3ccccc3)nc2NCc2ccccc2Cl)cc1,/,/,5,/,/,/
COc1ccc(NC2=NCC(=O)N2c2ccccc2)c(OC)c1,-17%[38.3 µM],6%,7,-94*,17%[10 µM],-8%[46.1 µM]
O=C(O)CCNCC(=O)O,-2%,/,/,/,11%[10 µM],/
O=C(COc1cccc(Cl)c1)Nc1ccc2c(c1)CCC2,9%,2%,/,7,-33%[10 µM],4%
O=C(N/N=C/c1cccc(F)c1)c1c(O)c2ccccc2[nH]c1=O,5%,?,-6,-28,-1%[10 µM],-1%[46.1 µM]
CNC(=O)C(Sc1nc(C)nc2c1oc1ccccc12)C(C)=O (stereo not drawn),4.5µM*,9%,-25,-2,-27%,-7%[46.1 µM]
CC(C)OC(=O)Nc1ccc2nc(-c3cscn3)[nH]c2c1,/,-22%,/,/,-97%,/
Cc1ccc2cc(CCNS(=O)(=O)c3ccc(F)cc3)c(=O)[nH]c2c1C,2%,-4%[9.22 µM],/,/,15%[10 µM],-9%
Cc1cc(/C=C(\C#N)C(=O)Nc2ccccc2)c(C)n1-c1ccc(C(=O)O)cc1,/,1%[9.22 µM],/,/,-8%[10 µM],59%
COc1ccc(CCNC(=O)c2cc(=O)[nH]c3ccc(Br)cc23)cc1OC,-19%,3%,?,-113*,9%[10 µM],-5%
CCOC(=O)N1CCN(S(=O)(=O)c2ccc3c(c2)oc(=O)n3C)CC1,7%[38.3 µM],-11%,7,-80*,-13%,-3%[46.1 µM]
O=[N+]([O-])c1nccn1C[C@H](O)CN1CCCCC1,0%,/,/,/,6%[10 µM],/
OC(COc1ccccc1)CN1CCOCC1 (stereo not drawn),1%,2%,13,-100*,-4%[10 µM],-8%[46.1 µM]
COc1cc(-c2nc(S(=O)(=O)c3ccc(C)cc3)c(N(C)C)o2)cc(OC)c1OC,12%[38.3 µM],/,-6,20,0.89µM*,-17%[46.1 µM]
COc1ccc(-n2c(=O)c(C)nc3cnc(OC)nc32)cc1,-8%,/,/,/,5%,/
CCOC(=S)SCC(=O)N1CCc2cc(OC)ccc2C1C1C(=O)CCCC1=O (stereo not drawn),4%,?,2,-99*,3%[10 µM],-12%[46.1 µM]
CCCC1C2CN(C(C)C)CC=C2C(C#N)=C(N)C1(C#N)C#N (stereo not drawn),8%[38.3 µM],?,-2,-92*,-7%,-10%[46.1 µM]
O=S(=O)(Nc1nc2ccccc2nc1Nc1ccc2c(c1)OCO2)c1ccc(F)cc1,/,?,-8,-84*,26%[10 µM],-2%[46.1 µM]
CCOc1ccc(NC(=O)Cn2cc(S(=O)(=O)N3CCN(c4ccccc4F)CC3)c3ccccc3c2=O)cc1,/,/,8,/,/,/
COc1cccc(-c2nn3c(-c4ccco4)nnc3s2)c1,11µM*,-6%,-7,-14,-29%,-28%[46.1 µM]
CC1(C)OC(=O)C(=Cc2ccc(-c3ccc(Cl)c(C(=O)O)c3)o2)C(=O)O1,-8%,-4%,/,/,13%[10 µM],-8%
CN(C)c1ccc(C(C(=O)NC(C)(C)C)N(C(=O)c2csnn2)C2CC2)cc1 (stereo not drawn),37%[38.3 µM],24%,8,-96*,-19%[10 µM],-4%[46.1 µM]
O=C(COC(=O)C1(c2ccccc2F)CCCC1)Nc1ncc(C(F)(F)F)cc1Cl,2%,-2%,/,-109*,/,?
C=CCn1c(SCn2nnc3ccccc3c2=O)nnc1-c1ccc(Br)cc1,25%[38.3 µM],2%,-4,-84*,10%,-6%[46.1 µM]
CCCCCCCCCCCCCCCC(=O)OCC(NC(=O)C(Cl)Cl)C(O)c1ccc([N+](=O)[O-])cc1 (stereo not drawn),5%,/,/,/,-16%,/
SMILES,IMPase Li cell,HTT aggregate,IMPase cell inh,PNC assembly inh,HTT ATP protect,NPSR antagonist
CC(=O)c1c(C)n(-c2ccccc2)c2ccc(O)cc12,31%[38.3 µM],10µM*,16,6,26%,-14%[46.1 µM]
Cn1c(=O)c2cc(S(=O)(=O)N3CCOCC3)ccc2n(C)c1=O,21%[38.3 µM],-17%,13,-27,16µM*,-15%[46.1 µM]
CCOc1ccccc1NC(=O)CSc1nc(-c2cccs2)cc(C(F)(F)F)n1,/,/,-1,/,/,/
C=C(C#N)C(=O)OCC,26%,/,/,/,4%,/
O=C(N/N=C/c1ccc([N+](=O)[O-])s1)c1ccccc1Br,-10%[38.3 µM],?,9,51,-74%,2%[46.1 µM]
CCn1cc(C(=O)NCc2cccc(F)c2)c(=O)c2cc(F)c(N3CCN(C(=O)c4ccco4)CC3)cc21,43%[38.3 µM],-15%,2,43,-50%,10µM*
O=C1c2ccccc2-n2c1nc1ccccc1c2=O,6%,11µM*,/,/,-168%,9%
COCCCn1c2nc3ccccc3nc2c2c(=O)n(-c3ccccc3OC)c(C)nc21,-24%,13%,-17,-100*,4%[10 µM],0%[46.1 µM]
Nc1c(Cl)cc(Cl)cc1Cl,-15%,/,/,/,-9%,/
O=C(NC(=S)N1CCN(c2ccccn2)CC1)c1ccccc1,-1%,-5%,/,-92*,/,5%
O=C(Nc1cccc(F)c1)N1CC[C@@]2(CCCN(C(=O)c3ccco3)C2)C1,14%,/,/,/,-7%,/
COc1ccc(C(=O)NCCc2nc3ccccc3[nH]2)cc1,/,/,11,/,/,/
Cc1nc2sc(C(N)=O)c(N)c2c(C)c1CC(=O)c1ccccc1,-6%,3.5µM*,/,/,-41%,-3%
CCOC(=O)c1[nH]c(C)c(C(=O)NCc2ccccn2)c1C,1%,-17%,-3,-100*,22%[10 µM],-7%[46.1 µM]
Cc1ccc(OCCN(C)C(=O)CC2C(=O)NCCN2CC(C)(C)C)cc1 (stereo not drawn),-2%,6%[9.22 µM],/,/,-1%[10 µM],-2%
O=C(c1ccc(Cl)cc1)N1CCC(O)(CSc2ccccc2)CC1,21%[38.3 µM],-12%,-12[1.84 µM],-91*,14%[10 µM],-11%[46.1 µM]
Cc1ccc(S(=O)(=O)N[C@@H](Cc2ccccc2)C(=O)CCl)cc1,35%,?,10,12,?,20µM*
CCN(CC)c1ccc(/C=N/NC(=O)c2c(Cl)cnn2C)c(O)c1,8%,-24%,/,11,/,5%
CC(=O)c1cnc2ncnn2c1C,3%,1%,/,-113*,/,16%
